Results reported in the supplement of paper PMC4466140.

target: AgAbp1; assay: SPOT peptide array binding signal intensity (averaged, normalized) (arbitrary units (background-subtracted, floor 0; scale differs between SH3 domains)); higher = stronger binding of the SH3 domain to the peptide
In short: (§1)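 Binding signal refers to normalized, background-subtracted spot intensity averaged over replicates, expressed in arbitrary units that differ between domains. GST-fused SH3 domains from four yeast species were incubated at 10 μg/ml overnight at 4°C on cellulose membranes of synthetic 15-mer peptides with cysteines replaced by serines. Bound protein was detected with anti-GST antibody, an HRP anti-mouse secondary and luminol, and quantified with Genespotter.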

Binder	SPOT peptide array binding signal intensity
IFLRISINFPLNYPN	76

target: AgBbc1; assay: as above
In short: as §1

Binder	SPOT peptide array binding signal intensity
IFLRISINFPLNYPN	233

target: AgBem1-D1; assay: as above
In short: as §1

Binder	SPOT peptide array binding signal intensity
IFLRISINFPLNYPN	952

target: AgBzz1-D1; assay: as above
In short: as §1

Binder	SPOT peptide array binding signal intensity
IFLRISINFPLNYPN	1120

target: AgBzz1-D2; assay: as above
In short: as §1

Binder	SPOT peptide array binding signal intensity
IFLRISINFPLNYPN	412

target: AgCyk3; assay: as above
In short: as §1

Binder	SPOT peptide array binding signal intensity
IFLRISINFPLNYPN	52.5

target: AgFus1; assay: as above
In short: as §1

Binder	SPOT peptide array binding signal intensity
IFLRISINFPLNYPN	4330

target: AgHof1; assay: as above
In short: as §1

Binder	SPOT peptide array binding signal intensity
IFLRISINFPLNYPN	218

target: AgHse1; assay: as above
In short: as §1

Binder	SPOT peptide array binding signal intensity
IFLRISINFPLNYPN	2460

target: AgLsb1; assay: as above
In short: as §1

Binder	SPOT peptide array binding signal intensity
IFLRISINFPLNYPN	68.8

target: AgLsb4; assay: as above
In short: as §1

Binder	SPOT peptide array binding signal intensity
IFLRISINFPLNYPN	2440

target: AgMyo5; assay: as above
In short: as §1

Binder	SPOT peptide array binding signal intensity
IFLRISINFPLNYPN	29.5

target: AgNbp2; assay: as above
In short: as §1

Binder	SPOT peptide array binding signal intensity
IFLRISINFPLNYPN	1630

target: AgRvs167; assay: as above
In short: as §1

Binder	SPOT peptide array binding signal intensity
IFLRISINFPLNYPN	162

target: AgSho1; assay: as above
In short: as §1

Binder	SPOT peptide array binding signal intensity
IFLRISINFPLNYPN	2150

target: AgSla1-D1-D2; assay: as above
In short: as §1

Binder	SPOT peptide array binding signal intensity
IFLRISINFPLNYPN	74.2

target: AgSla1-D3; assay: as above
In short: as §1

Binder	SPOT peptide array binding signal intensity
IFLRISINFPLNYPN	73.9

target: CaAbp1-D1; assay: as above
In short: as §1

Binder	SPOT peptide array binding signal intensity
IFLRISINFPLNYPN	448

target: CaAbp1-D2; assay: as above
In short: as §1

Binder	SPOT peptide array binding signal intensity
IFLRISINFPLNYPN	305

target: CaBbc1; assay: as above
In short: as §1

Binder	SPOT peptide array binding signal intensity
IFLRISINFPLNYPN	487

target: CaBem1-D1; assay: as above
In short: as §1

Binder	SPOT peptide array binding signal intensity
IFLRISINFPLNYPN	666

target: CaBzz1-D1; assay: as above
In short: as §1

Binder	SPOT peptide array binding signal intensity
IFLRISINFPLNYPN	1170

target: CaBzz1-D2; assay: as above
In short: as §1

Binder	SPOT peptide array binding signal intensity
IFLRISINFPLNYPN	821

target: CaCyk3; assay: as above
In short: as §1

Binder	SPOT peptide array binding signal intensity
IFLRISINFPLNYPN	107

target: CaFus1; assay: as above
In short: as §1

Binder	SPOT peptide array binding signal intensity
IFLRISINFPLNYPN	7820

target: CaHof1; assay: as above
In short: as §1

Binder	SPOT peptide array binding signal intensity
IFLRISINFPLNYPN	1.25

target: CaHse1; assay: as above
In short: as §1

Binder	SPOT peptide array binding signal intensity
IFLRISINFPLNYPN	1570

target: CaLsb1; assay: as above
In short: as §1

Binder	SPOT peptide array binding signal intensity
IFLRISINFPLNYPN	63.5

target: CaLsb4; assay: as above
In short: as §1

Binder	SPOT peptide array binding signal intensity
IFLRISINFPLNYPN	477

target: CaMyo5; assay: as above
In short: as §1

Binder	SPOT peptide array binding signal intensity
IFLRISINFPLNYPN	156

target: CaNbp2; assay: as above
In short: as §1

Binder	SPOT peptide array binding signal intensity
IFLRISINFPLNYPN	2110

target: CaRvs167; assay: as above
In short: as §1

Binder	SPOT peptide array binding signal intensity
IFLRISINFPLNYPN	750

target: CaRvs167-3; assay: as above
In short: as §1

Binder	SPOT peptide array binding signal intensity
IFLRISINFPLNYPN	1500

target: CaSho1; assay: as above
In short: as §1

Binder	SPOT peptide array binding signal intensity
IFLRISINFPLNYPN	2060

target: CaSla1-D1-D2; assay: as above
In short: as §1

Binder	SPOT peptide array binding signal intensity
IFLRISINFPLNYPN	602

target: CaSla1-D3; assay: as above
In short: as §1

Binder	SPOT peptide array binding signal intensity
IFLRISINFPLNYPN	1050

target: ScAbp1; assay: as above
In short: as §1

Binder	SPOT peptide array binding signal intensity
IFLRISINFPLNYPN	93.2

target: ScBbc1; assay: as above
In short: as §1

Binder	SPOT peptide array binding signal intensity
IFLRISINFPLNYPN	59.9

target: ScBem1-D1; assay: as above
In short: as §1

Binder	SPOT peptide array binding signal intensity
IFLRISINFPLNYPN	194

target: ScBzz1-D1; assay: as above
In short: as §1

Binder	SPOT peptide array binding signal intensity
IFLRISINFPLNYPN	558

target: ScBzz1-D2; assay: as above
In short: as §1

Binder	SPOT peptide array binding signal intensity
IFLRISINFPLNYPN	2990

target: ScCyk3; assay: as above
In short: as §1

Binder	SPOT peptide array binding signal intensity
IFLRISINFPLNYPN	127

target: ScFus1; assay: as above
In short: as §1

Binder	SPOT peptide array binding signal intensity
IFLRISINFPLNYPN	5050

target: ScHof1; assay: as above
In short: as §1

Binder	SPOT peptide array binding signal intensity
IFLRISINFPLNYPN	30.8

target: ScHse1; assay: as above
In short: as §1

Binder	SPOT peptide array binding signal intensity
IFLRISINFPLNYPN	3840

target: ScLsb1; assay: as above
In short: as §1

Binder	SPOT peptide array binding signal intensity
IFLRISINFPLNYPN	12.8

target: ScLsb2; assay: as above
In short: as §1

Binder	SPOT peptide array binding signal intensity
IFLRISINFPLNYPN	64

target: ScLsb3; assay: as above
In short: as §1

Binder	SPOT peptide array binding signal intensity
IFLRISINFPLNYPN	1490

target: ScLsb4; assay: as above
In short: as §1

Binder	SPOT peptide array binding signal intensity
IFLRISINFPLNYPN	396

target: ScMyo3; assay: as above
In short: as §1

Binder	SPOT peptide array binding signal intensity
IFLRISINFPLNYPN	32.5

target: ScMyo5; assay: as above
In short: as §1

Binder	SPOT peptide array binding signal intensity
IFLRISINFPLNYPN	114

target: ScNbp2; assay: as above
In short: as §1

Binder	SPOT peptide array binding signal intensity
IFLRISINFPLNYPN	2820

target: ScPex13; assay: as above
In short: as §1

Binder	SPOT peptide array binding signal intensity
IFLRISINFPLNYPN	516

target: ScRvs167; assay: as above
In short: as §1

Binder	SPOT peptide array binding signal intensity
IFLRISINFPLNYPN	223

target: ScSho1; assay: as above
In short: as §1

Binder	SPOT peptide array binding signal intensity
IFLRISINFPLNYPN	6350

target: ScSla1-D1-D2; assay: as above
In short: as §1

Binder	SPOT peptide array binding signal intensity
IFLRISINFPLNYPN	880

target: ScSla1-D3; assay: as above
In short: as §1

Binder	SPOT peptide array binding signal intensity
IFLRISINFPLNYPN	344

target: SpAbp1-D1; assay: as above
In short: as §1

Binder	SPOT peptide array binding signal intensity
IFLRISINFPLNYPN	211

target: SpBbc1; assay: as above
In short: as §1

Binder	SPOT peptide array binding signal intensity
IFLRISINFPLNYPN	238

target: SpBzz1-D1; assay: as above
In short: as §1

Binder	SPOT peptide array binding signal intensity
IFLRISINFPLNYPN	1240

target: SpBzz1-D2; assay: as above
In short: as §1

Binder	SPOT peptide array binding signal intensity
IFLRISINFPLNYPN	97

target: SpCyk3; assay: as above
In short: as §1

Binder	SPOT peptide array binding signal intensity
IFLRISINFPLNYPN	35

target: SpHof1; assay: as above
In short: as §1

Binder	SPOT peptide array binding signal intensity
IFLRISINFPLNYPN	342

target: SpHof1-2; assay: as above
In short: as §1

Binder	SPOT peptide array binding signal intensity
IFLRISINFPLNYPN	157

target: SpHof1-3; assay: as above
In short: as §1

Binder	SPOT peptide array binding signal intensity
IFLRISINFPLNYPN	1040

target: SpHse1; assay: as above
In short: as §1

Binder	SPOT peptide array binding signal intensity
IFLRISINFPLNYPN	2240

target: SpLsb1; assay: as above
In short: as §1

Binder	SPOT peptide array binding signal intensity
IFLRISINFPLNYPN	33

target: SpLsb4; assay: as above
In short: as §1

Binder	SPOT peptide array binding signal intensity
IFLRISINFPLNYPN	625

target: SpMyo1; assay: as above
In short: as §1

Binder	SPOT peptide array binding signal intensity
IFLRISINFPLNYPN	168

target: SpNbp2; assay: as above
In short: as §1

Binder	SPOT peptide array binding signal intensity
IFLRISINFPLNYPN	1680

target: SpPex13; assay: as above
In short: as §1

Binder	SPOT peptide array binding signal intensity
IFLRISINFPLNYPN	1640

target: SpRvs167; assay: as above
In short: as §1

Binder	SPOT peptide array binding signal intensity
IFLRISINFPLNYPN	239

target: SpSla1-D1-D2; assay: as above
In short: as §1

Binder	SPOT peptide array binding signal intensity
IFLRISINFPLNYPN	68

target: SpSla1-D3; assay: as above
In short: as §1

Binder	SPOT peptide array binding signal intensity
IFLRISINFPLNYPN	512
